These results are taken from PubChem BioAssay (EPA / NIEHS).

Activity calls are given as the source filed them. How the source made its calls: active means hit-call score of the fitted dose curve at least 0.9, where 1 is the maximum; inactive means score below 0.9.

A short description of the assay: ATG_M_06_CIS: Attagene CIS-FACTORIAL HepG2 Assay for M06 Transcription Factor (Internal Marker) (AID 2282950). Conditions: HepG2 Attagene CIS-FACTORIAL M06 internal marker reporter; actives raise or lower the signal. How it is done:
ATG_CIS is a cell-based, multiplexed-readout assay that uses HepG2, a human liver cell line, with measurements taken at 24 hours after chemical dosing in a 24-well plate.ATG_M_06_CIS is one of 52 assay component(s) measured or calculated from the ATG_CIS assay. It is designed to make measurements of mRNA induction, a form of inducible reporter, as detected with fluorescence intensity signals by Reverse transcription polymerase chain reaction (RT-PCR) and Capillary electrophoresis technology.Data from the assay component ATG_M_06_CIS was analyzed into 1 assay endpoint. This assay endpoint, ATG_M_06_CIS, was analyzed with bidirectional fitting relative to DMSO as the negative control and baseline of activity. Using a type of inducible reporter, measures of mRNA for gain or loss-of-signal activity can be used to understand the background control at the transcription factor-level as they relate to the gene . Furthermore, this assay endpoint can be referred to as a secondary readout, because this assay has produced multiple assay endpoints where this one serves a background control function. To generalize the intended target to other relatable targets, this assay endpoint is annotated to the background measurement intended target family, where the subfamily is internal marker.
Human liver HepG2 cells are transiently transfected with multiple reporter transcription units (MRTUs) in 6-well plates using FuGene 6 reagent (Roche; 3 ml FuGene/1 mg DNA). The MRTU constructs are regulated by a cis-regulating element (promoter). […] A major difference between the CIS and TRANS system is that in CIS activities of endogenous TFs are measured, whereas the TRANS assay evaluates changes in activities of exogenous, chimeric NR-Gal4 proteins. […] At the end of 24 hour incubation, total RNA was isolated using TriZol reagent (Invitrogen). The isolated RNA is then reverse-transcribed using oligo(dT) primer and Mo-MLV reverse transcriptase (Invitrogen) with DNAse I (Ambion) treatment for 30 min. The one-tenth of the produced cDNA was amplified by PCR using Taq DNA polymerase (Invitrogen) and two reporter sequence-specific primers. The PCR products were fluorescently labeled by primer extension with 6-arboxyfluorescein (6-FAM) 5'-labeled reporter sequence-specific primer (2 min at 95 C, 20 s at 68 C and 10 min at 72 C) and these products were digested with 5U of HpaI (New England Biolabs) for 2h at 37 C. The fragments were purified using Qiaquick PCR columns (Qiagen), analyzed on an ABI 3130xL genetic analyzer (Applied Biosystems) with peak positions identified by using a set of X-rhodamine (ROX)-labeled MapMarker1000 molecular weight standards (BioVentures). The raw capillary electrophoresis data was processed using Attagraph software (Attagene).
Take `CC(C)N(Cc1ccccc1)C(=O)C(C)(C)C`: the result was inactive.

Take `O=[N+]([O-])C(Br)(CO)CO`: the outcome was inactive.

As to `Cc1ccc(N=C=O)cc1N=C=O`, the molecule was classed as inactive.

On to `Nc1ccc(N=Nc2ccccc2)cc1`, for which the call was inactive.

Regarding `Clc1ccc(C(c2ccc(Cl)cc2)C(Cl)Cl)cc1`, the result was inactive.

On to `CS(=O)(=O)NC(=O)c1cc(Oc2ccc(C(F)(F)F)cc2Cl)ccc1[N+](=O)[O-]`, for which the outcome was inactive.

`CCN(CC)CCO`: the result was inactive.

In the case of `O=C(N[C@H](c1ccccc1)[C@@H]1CN2CCC1CC2)c1c(Cl)ccc(C(F)(F)F)c1Cl`, the outcome was inactive.

With `OCCCBr`, the molecule was called inactive.

As to `Clc1ccc(Cl)c(Cl)c1`, the outcome was inactive.

For the molecule `C=CCc1ccc2c(c1)OCO2`, the molecule was called inactive.

Take `Cc1cccc(N)c1N`: the molecule was called inactive.

For `Oc1ccc2ccc3cccc4ccc1c2c34`, the outcome was inactive.

For the molecule `Oc1ccccc1Cl`, the molecule was called inactive.

Regarding `ClCCOCCCl`, the molecule was classed as inactive.

In the case of `O=C(Nc1ccccc1)c1ccccc1I`, the result was inactive.

As for `ClC1=C(Cl)[C@]2(Cl)[C@H]3[C@H]([C@@H]4C=C[C@H]3C4)[C@@]1(Cl)C2(Cl)Cl`, the outcome was inactive.

`c1ccc2c(c1)-c1cccc3cccc-2c13`: the molecule was classed as inactive.

In the case of `CN(C)[C@@H]1C(=O)C(C(N)=O)=C(O)[C@@]2(O)C(=O)C3=C(O)c4c(O)cccc4[C@@](C)(O)[C@H]3C[C@@H]12`, the call was inactive.

Take `[Cl-].[Cl-].[Hg+2]`: the molecule was called inactive.

Turning to `CCCCOC(=O)c1ccccc1C(=O)OCc1ccccc1`, the call was inactive.

As for `CC(C)COC(=O)c1ccccc1C(=O)OCC(C)C`, the call was inactive.

As to `Nc1ccc(Cl)cc1N`, the outcome was inactive.

Turning to `CCCCCCCCn1sccc1=O`, the molecule was called inactive.

For `CC(C)(C)C(O)(CCc1ccc(Cl)cc1)Cn1cncn1` (stereo not given), the molecule was classed as inactive.

In the case of `C[C@]12C=CC3=C4CCC(=O)C=C4CC[C@H]3[C@@H]1CC[C@@H]2O`, the outcome was inactive.

For `COc1cc(C=O)cc2c1[C@H](COC(N)=O)[C@]1(OC(C)=O)ON2C[C@H]2[C@@H]1N2C(C)=O`, the molecule was called inactive.

Turning to `Cc1ccc(N)c(N)c1`, the molecule was classed as inactive.

For the molecule `CC(C)(C)OOC(C)(C)CCC(C)(C)OOC(C)(C)C`, the molecule was called inactive.

As to `OCCOCCO`, the molecule was classed as inactive.

Take `c1ccc2c(c1)oc1ccccc12`: the call was inactive.

As to `CCC12COCN1COC2`, the outcome was inactive.

Take `Clc1ccc(C(c2ccc(Cl)cc2)C(Cl)(Cl)Cl)cc1`: the call was inactive.

Take `Clc1ccccc1Cl`: the call was inactive.

Consider `CCC(C)c1ccc(O)cc1` (stereo not given), for which the molecule was called inactive.

Turning to `N#CC(Br)(Br)C(N)=O`, the molecule was called inactive.

For the molecule `c1ccc(C2CO2)cc1` (stereo not given), the molecule was called inactive.

Consider `OCCCl`, for which the result was inactive.

For `CCCCCOC(=O)c1ccccc1C(=O)OCCCCC`, the result was inactive.

For `O=C1CCCO1`, the molecule was called inactive.
